Assay results from PubChem BioAssay AID651997 (Sanford-Burnham Center for Chemical Genomics, 2013).
The campaign covered roughly 2,400 compounds. About 700 (29%) were called active. These entries were drawn from the full list. A number with no mark means an inactive call.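 Rule for the calls: active = inhibition of at least 50%; inactive = the rest.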

The molecules below were run against G-protein coupled receptor 183 (Homo sapiens) (UniProt P32249) (assay: repeat testing of EBI2 arrestin blockers – cell-based, single concentration, luminescence, 7a,25-OHC stimulation, confirmation (AID 651997)). Settings: EBI2 beta-arrestin luminescence, 7a,25-OHC antagonism; at 5 µM; active compounds read high.
Sequence of G-protein coupled receptor 183 (Homo sapiens) (P32249 whole entry, looked up): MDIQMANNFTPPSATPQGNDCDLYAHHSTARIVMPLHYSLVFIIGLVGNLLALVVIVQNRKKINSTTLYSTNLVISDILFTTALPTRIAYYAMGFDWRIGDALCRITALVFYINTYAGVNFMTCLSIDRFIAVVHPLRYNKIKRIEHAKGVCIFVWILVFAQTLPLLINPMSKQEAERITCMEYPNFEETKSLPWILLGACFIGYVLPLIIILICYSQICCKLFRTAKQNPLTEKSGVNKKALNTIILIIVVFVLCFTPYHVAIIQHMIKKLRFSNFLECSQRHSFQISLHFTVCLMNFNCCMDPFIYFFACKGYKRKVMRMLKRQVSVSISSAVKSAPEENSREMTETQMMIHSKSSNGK

| SMILES | inhibition |
| --- | --- |
| O=C(c1cc2ccccc2o1)N1CCN(S(=O)(=O)c2ccc(Cl)s2)CC1 | 70.7% (active) |
| O=C(CCNS(=O)(=O)c1ccccc1)NCCSc1ccc(Br)cc1 | 12.7% |
| COc1ccccc1CCNC(=O)C1CCN(C(=O)/C=C/c2ccccc2)CC1 | 64.2% (active) |
| Cc1cccc(-n2c(O)c(C=Nc3ccccc3N)c(=O)[nH]c2=O)c1 | 13.2% |
| CCCC1CCC(=NNC(=S)NCCc2ccccc2)CC1 (stereo unspecified) | 23.4% |
| Cc1cc(OCC(=O)N2CCN(c3ncccn3)CC2)ccc1Cl | 50.9% (active) |
| N#Cc1ccc(C(c2nnnn2CCc2ccccc2)N2CCCCCC2)cc1 (stereo unspecified) | 34.1% |
| Cc1ccc2oc(=O)c3cnn(CC(=O)N4CCCCCC4)c3c2c1 | 31% |
| O=C(COc1ccc2c(c1)CCC2)N1CCN(c2ccc(F)cc2)CC1 | 25% |
| COc1ccc([C@H]2CC(=O)C=C(c3ccc(C)cc3)C2)cc1 | 56.3% (active) |
| COc1ccc(C(c2nnnn2C2CCCC2)N2CCN(C/C=C/c3ccccc3)CC2)cc1 (stereo unspecified) | 39.9% |
| COc1ccc(/C=C/C(=O)c2ccc(OC)cc2O)cc1 | 41.6% |
| O=C(c1ccc(-n2cnnn2)cc1)N1CCN(C(c2ccccc2)c2ccccc2)CC1 | 55.9% (active) |
| Cc1nc(-c2ccccc2)sc1C(=O)/C=C/c1ccccc1 | 52.2% (active) |
| COc1cccc(NC(=O)Cn2c3ccc(F)cc3c3nc4n(c(=O)c32)CCS4)c1 | 41.9% |
| Cc1cccc(C)c1-n1nnnc1C(CCc1ccccc1)N1CCN(C/C=C/c2ccccc2)CC1 (stereo unspecified) | 8.65% |
| COc1ccc(OC)c(C(=O)c2coc3ccc(O)c(CN4CCOCC4)c23)c1 | 22.3% |
| CCCCN=C1C([N+](=O)[O-])=CC=C2C1=NC1(CCCCC1)N2O | 38.6% |
| Cc1ccc(N2CC(C(=O)Nc3ccc(S(=O)(=O)N4CCCC4)cc3)CC2=O)cc1C (stereo unspecified) | 34.7% |
| Cc1cc(C)c2c(=O)n3c(nc2c1)C(CC(C)C)NC(=O)c1cc2ccccc2cc1-3 (stereo unspecified) | 61.4% (active) |
| O=C(CC(c1ccccc1)c1ccccc1)NCC(O)c1ccc([N+](=O)[O-])cc1 (stereo unspecified) | 32.1% |
| CCCCC(=O)N(C)c1c(CC)nc2c(OCc3ccc(Cl)cc3Cl)cccn12 | 35.5% |
| COc1ccc(NC(=O)N2CCC(Cc3ccccc3)CC2)cc1 | 55% (active) |

| SMILES | inhibition |
| --- | --- |
| O=C(c1cc2cc(F)ccc2[nH]1)N1CCN(c2ccc(F)cc2)CC1 | 43.5% |
| COc1ccc2cc(C3=CC(=O)C[C@H](c4ccc5c(c4)OCO5)C3)ccc2c1 | 51.4% (active) |
| O=c1[nH]c(CN2CCN(S(=O)(=O)c3ccc4c(c3)OCCO4)CC2)nc2sc3c(c12)CCCC3 | 27.9% |
| Fc1ccc(N2CCN(Cc3cnc(Oc4ccc(Br)cc4)s3)CC2)cc1 | 40.8% |
| Cc1ccc(-c2nn(-c3ccccc3)cc2/C=C/C(=O)Nc2cccc(S(N)(=O)=O)c2)cc1 | 25.3% |
| CCOC(=O)N1CCN(C(=O)COc2ccc(Cl)cc2C)CC1 | 30.2% |
| CCN1CCN(C(=O)CSc2ccc(C)cc2)CC1 | 27.6% |
| O=C(c1cc(=O)c2ccccc2o1)N1CCN(c2ccccc2)CC1 | 20.1% |
| CN(Cc1ccc(F)cc1)C(=O)COc1ccc2ccccc2c1 | 84% (active) |
| COc1ccc([C@H]2CC(=O)C=C(/C=C/c3ccc(Cl)cc3)C2)cc1 | 20.8% |
| FC(F)(F)Oc1ccccc1C(c1nnnn1C1CCCCC1)N1CCN(C/C=C/c2ccccc2)CC1 (stereo unspecified) | 23% |
| COc1ccc(-n2c(Cc3cccn3C)nnc2SCC(=O)Nc2cc(C)cc(C)c2)cc1 | 7.81% |
| CCC1Nc2ncnc(N3CCN(c4ccccc4)CC3)c2N(Cc2ccc(Cl)cc2)C1=O (stereo unspecified) | 86.9% (active) |
| N#CC(=C1CCCC1)c1nc(-c2ccc(Cl)cc2)cs1 | 54.8% (active) |
| COc1ccc(C(C(=O)NC2CCCCC2)N(C(=O)c2snc(C(N)=O)c2N)c2ccccc2OC)cc1 (stereo unspecified) | 57% (active) |
| O=C(NCCNc1ccc([N+](=O)[O-])cc1)c1cccc2c(Br)cccc12 | 38% |
| Cc1ccc(OCC(=O)N2CCN(C(=O)c3cccnc3)CC2)cc1 | 17.6% |
| CCC(C)(C)NC(=O)c1cc([N+](=O)[O-])ccc1N1CCCCC1 | 42.4% |
| COc1ccccc1N1CCN(C(=O)c2cc(-c3ccc(Br)cc3)on2)CC1 | 20.4% |
| Fc1ccccc1/C=N/Nc1cc(N2CCCCC2)ncn1 | 55% (active) |
| CCOc1ccc(CN(Cc2ccco2)S(=O)(=O)c2ccc(-n3cnnn3)c(OC)c2)cc1 | 24.7% |
| Cc1cc(C)cc(Oc2nc3c(C)cccn3c(=O)c2/C=C(\C#N)C(=O)NC2CCS(=O)(=O)C2)c1 (stereo unspecified) | 44.9% |
| COc1ccc(-c2nc(N)ncc2-c2ccc(Cl)cc2)c(O)c1 | 58.9% (active) |

| SMILES | inhibition |
| --- | --- |
| Cc1ccc(SCC(=O)N2CCN(c3ccc(F)cc3)CC2)cc1 | 33.8% |
| O=C(NCc1ccc(Cl)cc1)c1cc(=O)nc2sc(-c3ccccc3)nn12 | 36% |
| COc1ccc(OCC(=O)N2CCN(C(=O)COc3ccccc3)CC2)cc1 | 24.9% |
| COc1cccc(NC(=O)Cn2c3ccccc3c3nc4n(c(=O)c32)CCS4)c1 | 30.1% |
| CC(=O)c1nn(-c2ccc(C)cc2)cc1C(=O)c1cccc(Br)c1 | 45.6% |
| Cc1ccc(S(=O)(=O)N2CCN(C(=O)CSc3cc(C)ccc3C)CC2)c(C)c1 | 33.4% |
| COc1ccc(OCC(=O)N2CCN(C(=O)c3cccs3)CC2)cc1 | 30.8% |
| Cc1ccc(S(=O)(=O)NCCNC(C)c2ccc(Br)cc2)cc1 (stereo unspecified) | 9.45% |
| COc1ccc(-c2cn(-c3ccc(OC)cc3)c(=S)[nH]2)cc1 | 68% (active) |
| COc1cccc(-c2cc(C(=O)N3CCN(c4ccccc4OC)CC3)no2)c1 | 42.9% |
| Cc1ccc(CSCCNC(=O)CN(c2ccc(F)cc2)S(C)(=O)=O)cc1 | 23.3% |
| O=C(/C=C/c1cccc([N+](=O)[O-])c1)N1CCN(Cc2ccccc2)CC1 | 29.4% |
| Cc1ccc2oc(=O)c3cnn(CC(=O)N(Cc4ccco4)C4CCCCC4)c3c2c1 | 76.3% (active) |
| Cc1ccc(O/C=C2\OC(=O)c3ccccc32)cc1 | 16% |
| CC(C)N(Cc1ccccc1)C(=S)Nc1ccc(OC(F)F)cc1 | 24.2% |
| O=C(NCc1ccc(Cl)cc1)C1CCN(S(=O)(=O)c2cccs2)CC1 | 23% |
| COc1ccccc1N1CCN(C(=O)c2cc(=O)c3cc(C)ccc3o2)CC1 | 76% (active) |
| CCOC(=O)C1CCN(C(=O)COc2cc(C)c(Br)c(C)c2)CC1 | 59% (active) |
| CC1CCc2sc3nc(N4CCN(CCO)CC4)n4ncnc4c3c2C1 (stereo unspecified) | 67.9% (active) |
| O=C(CSc1ccccc1)Nc1cc(Cl)ccc1Oc1ccccc1 | 45% |
| O=C(/C=C/c1cccc(C(F)(F)F)c1)N1CCN(c2ccccn2)CC1 | 28.2% |
| O=C(Nc1ncc2c(n1)CC(c1ccco1)CC2=O)c1ccc(Cl)cc1 (stereo unspecified) | 10.5% |
| COc1ccc(CNC(=O)CN(c2ccc(OC)c(Cl)c2)S(=O)(=O)c2ccc(C)cc2)cc1 | 6.43% |

| SMILES | inhibition |
| --- | --- |
| O=C(Nc1ccc(S(=O)(=O)N2CCCCC2)cc1)C1CC(=O)N(c2ccc(F)cc2)C1 (stereo unspecified) | 17.5% |
| CC(C)Cc1ccc(-c2cc3nc(NCc4cccc(Cl)c4)ccn3n2)cc1 | 51.8% (active) |
| O=C(CCc1ccccc1)NNC(=O)COc1ccc(Cl)cc1 | 17.4% |
| Cc1cc(OCCOc2cccc3cccnc23)c(C)cc1Cl | 38.3% |
| O=C(/C=C/c1ccc(Cl)cc1)N1CCN(c2ccccc2[N+](=O)[O-])CC1 | 88.6% (active) |
| CCOC(=O)N1CCN(C(=O)COc2ccc(Br)cc2)CC1 | 75.6% (active) |
| COc1ccc(C(=O)/C=C/c2ccc(OC3CSC3)cc2)cc1 | 25.8% |
| CCN(CC(=O)NCc1cccs1)C(=O)/C=C/c1ccc(C)cc1 | 85.2% (active) |
| O=C(COc1ccc2ccccc2c1)N1CCN(C(=O)c2cccs2)CC1 | 61% (active) |
| O=C(NNC(=O)c1ccc2ccccc2c1)c1ccc(Cl)cc1 | 26.7% |
| COc1ccc(-c2cc(NC=O)c3ncc(-c4cccc(C(=O)N(C)C)c4)n3c2)c(OC)c1 | 23.2% |
| COc1ccc(-c2cc(C3CCN(c4ncccc4[N+](=O)[O-])CC3)[nH]n2)cc1 | 32.3% |
| Cc1cccc(NC(=O)CN2CCN(C(=O)C3CCN(C(=O)/C=C/c4ccccc4)CC3)CC2)c1C | 45% |
| COc1ccc(N(CC(=O)Nc2cc(OC)ccc2OC)S(=O)(=O)c2c(C)noc2C)cc1 | 21.2% |
| Cc1ccc(OCCNC(=O)CCNS(=O)(=O)c2ccc(Br)cc2)cc1 | 17.6% |
| CCOc1ccc(CCN2C(=S)N([C@@H](CC(C)C)CN3CCC[C@@H]3CN3C(=S)NC[C@@H]3Cc3ccc(O)cc3)C[C@@H]2Cc2ccc(O)cc2)cc1 | 26.9% |
| N#Cc1ccc(C2=CC(=O)C[C@H](c3ccc(Cl)cc3)C2)cc1 | 53.7% (active) |
| c1ccc(C(c2ccccc2)N2CCN(Cc3nnnn3C3CCCCC3)CC2)cc1 | 34% |
| O=C(c1cc2ccccc2s1)N1CCN(c2ccccn2)CC1 | 55.7% (active) |
| CN1CCc2ccccc2C1Cc1ccccc1NC(=O)c1sc2ccccc2c1Cl (stereo unspecified) | 14% |
| O=C(COc1ccc(Cl)cc1)N1CCN(S(=O)(=O)c2ccc(Cl)cc2)CC1 | 72.8% (active) |
| CC1(Cc2ccccc2C#N)C(=O)Nc2ccc(-c3ccc4[nH]ccc4c3)cc21 (stereo unspecified) | 31.6% |
